This passage reports growth results from PubChem BioAssay (NCI).

Some test systems named below: SK-MEL-2 melanoma; EKVX NSCLC; SN12C renal; UO-31 renal; TK-10 renal; ACHN renal; CAKI-1 renal; A498 renal; CCRF-CEM leukemia; MOLT-4 leukemia; RPMI-8226 leukemia; OVCAR-8 ovarian; OVCAR-5 ovarian; OVCAR-4 ovarian; SK-OV-3 ovarian; IGROV1 ovarian; OVCAR-3 ovarian; HS 578T breast; NCI/ADR-RES ovarian.
Test in all cases: NCI-60 one-dose screen, 48 h (100 = growth as untreated, 0 = no growth, -100 = all killed)
What all share (conditions): 10 µM unless noted

This is part of a sample that, as a whole, favours compounds with a hit. Of some 83,000 tested, about 20% had one in any assay.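 In brief: 96-well plates, 48 h treatment, single concentration, percent growth endpoint.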 A number with no mark means an inactive call. Activity calls are given as the source filed them. The calls were made as follows: active = growth percent below 10; inactive = the rest.

As for `Oc1ccc(CCl)c2cccnc12`, the growth was 81.2% in the test on SK-MEL-2 melanoma; 51.6% with EKVX NSCLC; 77% in the test on SN12C renal; 45.3% with UO-31 renal; 104% in the test with TK-10 renal; 64.1% with ACHN renal. Besides, the growth is 88.8% in the test with CAKI-1 renal; 101% in the test on A498 renal; 31.8% in the test on CCRF-CEM leukemia; 82.6% in the test with MOLT-4 leukemia; 57.4% with RPMI-8226 leukemia; 73.8% with OVCAR-8 ovarian. Besides, the growth with OVCAR-5 ovarian is 88.4%; with OVCAR-4 ovarian, 24.6%; in the test with SK-OV-3 ovarian, 87.9%; in the test with IGROV1 ovarian, 78.8%; with OVCAR-3 ovarian, 10.8%; with HS 578T breast, 79.7%. The growth in the test with NCI/ADR-RES ovarian was 28.8%.

As for `CC(=O)Oc1ccccc1C(=O)N=C1[Se]CCCN1C(=O)c1ccccc1OC(C)=O`, the growth is 91.4% in the test with SK-MEL-2 melanoma; 75.7% in the test with EKVX NSCLC; -15.2% (active) in the test on SN12C renal; -55.8% (active) in the test with UO-31 renal; 6.56% (active) in the test with TK-10 renal; 20.8% in the test on ACHN renal. The growth in the test on CAKI-1 renal is 52.5%; in the test on A498 renal it was 68.6%; in the test on CCRF-CEM leukemia, 22.1%; in the test with MOLT-4 leukemia, 9.25% (active); with RPMI-8226 leukemia, 80.8%; in the test on OVCAR-8 ovarian, 47%. The growth in the test on OVCAR-5 ovarian is 90.8%; with OVCAR-4 ovarian, 78.8%; with SK-OV-3 ovarian, 141%; in the test on IGROV1 ovarian it was 11.7%; with OVCAR-3 ovarian, 7.64% (active); in the test on HS 578T breast, 24.9%. Further, the growth in the test with NCI/ADR-RES ovarian is 29%.

As for `COc1ccc([C@H]2c3cc(OC)c(OC)cc3C=C(C=O)C2CO)cc1OC` (some centres not stated), the growth is 20.8% with SK-MEL-2 melanoma; 91.2% with EKVX NSCLC; 68% in the test with SN12C renal; 68.4% with UO-31 renal; 73.4% with TK-10 renal; 57.8% in the test on ACHN renal. The growth was 52.4% in the test on CAKI-1 renal; 104% with A498 renal; 56.4% with CCRF-CEM leukemia; 49.5% with MOLT-4 leukemia; 61.5% in the test with RPMI-8226 leukemia; 60.8% with OVCAR-8 ovarian. Besides, the growth with OVCAR-5 ovarian is 106%; with OVCAR-4 ovarian it was 63.5%; with SK-OV-3 ovarian it was 73.3%; with IGROV1 ovarian it was 34.1%; with OVCAR-3 ovarian, -30.6% (active); in the test with HS 578T breast, 14.2%. The growth in the test with NCI/ADR-RES ovarian is 70.8%.

In the case of `CCOc1c(B(O)O)cccc1-c1nc2ccc3[nH]ncc3c2c2c1CCCC2`, the growth in the test with SK-MEL-2 melanoma is 113%; with EKVX NSCLC it was 47.5%; with SN12C renal it was 62.7%; with UO-31 renal, 29.9%; in the test with TK-10 renal, 19.7%; with ACHN renal it was 51.1%. The growth in the test on CAKI-1 renal was -26.9% (active); in the test with A498 renal, 61.8%; in the test with CCRF-CEM leukemia, 44%; in the test on MOLT-4 leukemia, 28.8%; in the test on RPMI-8226 leukemia it was 39.5%; with OVCAR-8 ovarian it was 65%. Besides, the growth in the test with OVCAR-5 ovarian is 74.7%; in the test on OVCAR-4 ovarian, 93.3%; with SK-OV-3 ovarian it was 72%; in the test on IGROV1 ovarian, 77.6%; in the test with OVCAR-3 ovarian it was 113%; in the test on HS 578T breast it was 34.5%. The growth in the test on NCI/ADR-RES ovarian was 62.7%.

Take `COc1ccc(C2CC(c3ccc(Nc4ccnc5cc(Cl)ccc45)cc3)=NN2C=O)cc1` (configuration not stated): the growth in the test with SK-MEL-2 melanoma is 92.5%; in the test on EKVX NSCLC, 68.2%; with SN12C renal, 64.4%; in the test with UO-31 renal, 43.2%; with TK-10 renal, 91.2%; in the test with ACHN renal, 48.5%. Besides, the growth is 59.2% in the test with CAKI-1 renal; 101% in the test on A498 renal; 14% with CCRF-CEM leukemia; 25.8% in the test on MOLT-4 leukemia; 30.9% in the test on RPMI-8226 leukemia; 73.3% in the test with OVCAR-8 ovarian. Besides, the growth with OVCAR-5 ovarian was 102%; in the test on OVCAR-4 ovarian it was 62.3%; in the test on SK-OV-3 ovarian, 96.9%; in the test on IGROV1 ovarian it was 67.5%; in the test on OVCAR-3 ovarian it was 52.7%; with HS 578T breast it was 68.8%. The growth in the test on NCI/ADR-RES ovarian is 51.7%.

With `CCOC(=O)Cn1c(C)c(/C=N/NC(=O)c2cc3c(ccc4ccccc43)o2)c2ccccc21`, the growth in the test with SK-MEL-2 melanoma is 44.1%; in the test on EKVX NSCLC, 41.1%; with SN12C renal it was 34.4%; with UO-31 renal, 40.2%; in the test on TK-10 renal it was 58.8%; in the test with ACHN renal, 28.4%. The growth was 47.1% in the test with CAKI-1 renal; -6.48% (active) in the test on A498 renal; 11.3% with CCRF-CEM leukemia; 18.7% with MOLT-4 leukemia; 10.6% in the test on RPMI-8226 leukemia; 15.5% in the test with OVCAR-8 ovarian. Besides, the growth in the test with OVCAR-5 ovarian is 40%; in the test on OVCAR-4 ovarian, 51%; in the test with SK-OV-3 ovarian it was 6.12% (active); in the test with IGROV1 ovarian it was 26.3%; with OVCAR-3 ovarian, 0.688% (active); in the test on HS 578T breast it was 34.7%. In addition, in the test on NCI/ADR-RES ovarian, the growth is 8.7% (active).

As to `COc1ccc(OC)c(/C=C/c2nnc(Nc3ccccc3)o2)c1`, the growth in the test on SK-MEL-2 melanoma is 95%; with EKVX NSCLC, 89.9%; in the test on SN12C renal, 90.1%; in the test with UO-31 renal it was 94.5%; with TK-10 renal, 92.5%; in the test on ACHN renal, 97.2%. The growth was 78.3% with CAKI-1 renal; 73.7% in the test on A498 renal; 87.2% in the test with CCRF-CEM leukemia; 68.3% in the test on MOLT-4 leukemia; 103% in the test with RPMI-8226 leukemia; 105% in the test on OVCAR-8 ovarian. For the same compound, the growth was 93.2% in the test with OVCAR-5 ovarian; 102% with OVCAR-4 ovarian; 109% with SK-OV-3 ovarian; 109% in the test on IGROV1 ovarian; 103% in the test with OVCAR-3 ovarian; 98.5% in the test with HS 578T breast. Besides, the growth in the test on NCI/ADR-RES ovarian is 94.1%.

As to `C[N+]1=C(/C=C/c2ccc(O)c3ncccc23)C(C)(C)c2ccccc21`, the growth in the test on SK-MEL-2 melanoma is 44.9%; in the test on EKVX NSCLC, 58.7%; with SN12C renal, 42.7%; in the test on UO-31 renal it was 30.6%; in the test with TK-10 renal it was 97.1%; in the test with ACHN renal it was 31%. The growth is 25.7% with CAKI-1 renal; 101% with A498 renal; 75.8% with CCRF-CEM leukemia; 56.1% with MOLT-4 leukemia; 53.6% in the test with RPMI-8226 leukemia; 53.7% in the test on OVCAR-8 ovarian. For the same compound, the growth in the test on OVCAR-5 ovarian was 52.5%; in the test with OVCAR-4 ovarian, 27.7%; in the test on SK-OV-3 ovarian, 23%; in the test with IGROV1 ovarian it was 46%; in the test on OVCAR-3 ovarian, 83%; with HS 578T breast it was 49.2%. In the test with NCI/ADR-RES ovarian, the growth was 14.6%.
